# Measured values taken from the supplement of paper PMC10338343.
# ± gives the standard deviation.
# Tested on: MILI (PIWIL2) piRISC loaded with L1MC piRNA (26 nt)
# Assay: pre-steady-state target cleavage rate (min^-1); guide: L1MC piRNA 5'p-UAACUAAAUACUAUGCAAGCUGUAGG; MIWI and MILI are mouse PIWI proteins and EfPiwi is from a freshwater sponge; tags in brackets are library labels; higher = faster piRNA-guided slicing of the target
# Details: auxiliary factor: 500 nM mouse GTSF1
# In short: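 The method was Cleave-'n-Seq, in which uncleaved targets from a transcribed, DNA-blocked target RNA library were sequenced after exposure to active affinity-purified piRISC carrying one synthetic guide, with or without GTSF1 partner protein. Reactions contained 0.1 nM library, 1 nM piRISC and, where present, 500 nM GTSF1 in HEPES–potassium acetate buffer at 33 °C for 0–8 or 0–960 min. Reads were normalised to depth and to weakly complementary targets, three trials were pooled, and k3 was capped at 0.0001 min^-1. The pre-steady-state cleavage rate came from a burst-and-steady-state fit.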
row,Sequence,pre-steady-state target cleavage rate
1,UCCUGGAUGUCGAACGUAAGUAAUUAGAUA,< 0.0001
2,UCCUGGAACAGCUUGCUUAGUAUUUUCAAA,0.0287 ± 0.011
3,UCCUGGAUGUCGAAGCAUAGUAUUUAGUAA,0.0199 ± 0.0047
4,UCCUGGUACAGCUUGGAUACUAUUUAGUUA,0.153 ± 0.059
5,UCCUGGAUGAGCUAGCAUAGUAUUUACAAA,0.0471 ± 0.015
6,UCCUGGAUGUCCUUGCAUAGUAUAAUGUUA,0.0286 ± 0.011
7,UCCUGGAUGUGCUUGCAUUCUAUUUAGUUA,0.0101 ± 0.004
8,UCCUGGAUCAGCUUGCAUAGAAUUUUGUUA,0.038 ± 0.012
9,UCCUGGAUCAGCUUGCAUAGUUAAAUCAAA [g10:g22:cont:t1A],0.00426 ± 0.0036
10,UCCUGGAACUGCUUGCAUAGUAUUUACAAA,0.0945 ± 0.022
11,UCCUGGAACAGCUUGCAUAGUAUUUAUUA,0.046 ± 0.014
12,UCCUGGAUGUCGAAGCAUAGUAUAAUGUUA,0.0052 ± 0.0029
13,UCCUGGAUGUGCUAGCAUAGUAUAUAGUUA,0.115 ± 0.018
14,UCCUGGAUGUCCUUGCUUAGAAUUUAGUUA,0.00442 ± 0.004
15,UCCUGGAUGUGCUUGGAUUGUAUUUAGUUA,0.00469 ± 0.0044
16,UCCUGGAUCAGCUUGCAAUCUAUUUAGUUA,0.0116 ± 0.0035
17,UCCUGGUACAGCUUGCAUAGUAUUAUGAAA,0.00782 ± 0.0056
18,UCCUGGAUGUCCAUGCAUAGUAUUAAGUUA,0.0665 ± 0.018
19,UCCUCCUACAGCUUGCUAAGUAUUUAGUAA,0.0708 ± 0.013

row,Sequence,pre-steady-state target cleavage rate
1,UCCUGGAUCAGCUAGCAUAGUAUUUACUUA,0.134 ± 0.018
2,UCCUGCUACAGCUUGCAUAGUAUAUUCAAA,0.209 ± 0.059
3,UCCUGGAUGUCGAACGAUAGUAUUUUAGUUA,< 0.0001
4,UCCUGGAUGUCGAAGCAUAGUAUUAUAGUUA,0.0614 ± 0.014
5,UCCUGGAUGUCCUUGGUUAGUAUUUAGUAA,0.0915 ± 0.022
6,UCCUGGAACAGCUUGCAUUGAAUUUAGUUA,0.0179 ± 0.006
7,UCCUGGUACAGCUUGCAUAGUAUUUCGUUA,0.114 ± 0.037
8,UCCUGGUACAGCUUGCAUAGUAUAAAGUAA,0.0705 ± 0.02
9,UCCUCCUACAGCUACCAUAGUAUUUAGUAA,0.141 ± 0.023
10,UCCUCCUACAGCUUGGUUAGUAUUUACAAA,0.0445 ± 0.012
11,UCCUGGAUGUGCUUGCAUAGUAUUAGUUA,0.0236 ± 0.0068
12,UCCUGGAUGUGCUUGCAUACUAUUUAGUAA,0.00943 ± 0.0038
13,UCCUCCUACAGCUUGCAUGAGUAUUUAGUUA,0.011 ± 0.0056
14,UCCUGGAUGUCGAACGAUAGUAUUUAGUAUA,< 0.0001
15,UCCUGGAACAGCUUGCAUAGUUUUAAGUUA,0.0465 ± 0.009
16,UCCUGCUACACCUUGCAUAGUAUUUACAAA,0.144 ± 0.039
17,UCCUGGAUGUCCUUGCAUAGUAAUUAGUAA,0.0241 ± 0.0076
18,UCCUGGAACAGCUACCAUAGUAUUUAGAAA,0.0138 ± 0.0052

# Same assay, conditions: auxiliary factor: none (no GTSF1)
row,Sequence,pre-steady-state target cleavage rate
1,UCCUGGAACAGCUUGCUAUCAUAAAUCAAA [g15:g23:cont:t1A],< 0.0001
2,UCCUGGAUGUCGAACGAUAGUAUAUUAGUUA,< 0.0001
3,UCCUGGAUGUCGAACCAAAGUAUUUAGUAA,< 0.0001
